Bioassay records as filed in PubChem.
TMEM16A act: activates or potentiates the mouse TMEM16A chloride channel. AID 623877. Q8BHY3. HEK293 TMEM16A/YFP-H148Q/I152L, iodide quench fluorescence; hits give low values. 340,000 tested, 0.3% active. B-score at 10 µM;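 active = fluorescence-ratio B-score plate-corrected deviation score at least 3 library SD below zero, with starting fluorescence score within 5 deviations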;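 also: channel opened by trigger with iodide after compound preincubation; score built on the fluorescence ratio of max minus min over baseline; more negative score means more quench and so TMEM16A activation or potentiation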
697 NFkB inh: inhibitors of the PMA/ionomycin-induced NF-kB reporter in 697 B cells; 330,000 tested, 0.33% active; inhibition, % at 4 µM; 697 B-cell NF-kB luciferase reporter, 16 h; in the data active = inhibition above about 35%
KLF5 inhibitor: inhibitors of KLF5 expression. DLD-1 KLF5 promoter-luciferase reporter, luminescence. inhibition, % at 5 µM. 290,000 tested, 0.23% active;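 active = inhibition above a per-plate limit of that plate's mean compound inhibition plus 3 SD, cut at about 60% in these data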;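 also: higher means less KLF5 promoter-driven luciferase light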
TMEM16A inh: blocks the mouse calcium-activated chloride channel TMEM16A; Q8BHY3; HEK293 TMEM16A/YFP iodide influx fluorescence, ionomycin; normalized B-score (activity score, 25-100; higher = stronger inhibition) at 10 µM; 310,000 tested, 1.2% active;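 active = ratio plate-corrected score three or more library SD toward inhibition, starting fluorescence score within five deviations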;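 also: score derived from kinetic fluorescence span divided by baseline fluorescence per well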
Jurkat NFkB inh: lowers PMA/ionomycin-induced NF-kB signal in Jurkat cells | AID 435003 | inhibition, % at 4 µM | PMA/ionomycin-induced NF-kB luciferase reporter, luminescence | 330,000 tested, 0.53% active; in the data active = inhibition above about 50%
aSyn UTR inh: MLPCN primary screen, SNCA 5' untranslated region; alpha-synuclein 5'UTR reporter, inhibitor activity; inhibition, % (tested at 7.5 µM); 300,000 tested, 0.82% active; in the data active = inhibition above about 60%;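 also: H4 neuroglioblastoma cells stably carrying SNCA 5'UTR luciferase fusion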
TMEM16A reconf: re-confirmation of mouse TMEM16A chloride channel inhibitors; inhibition, % at 10 µM; 2,300 tested, 39% active; HEK293 TMEM16A/YFP-H148Q, iodide quench fluorescence; ionomycin added to raise cell calcium; shares compounds with TMEM16A inh; AID 652189;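 active = mean duplicate percent inhibition, scaled so buffer wells are 0 and the reference blocker 100, over three buffer SD above buffer mean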
TMEM16A Ca cntr: alters calcium mobilization in TMEM16A HEK293 cells, counter-screen; shares compounds with TMEM16A inh; TMEM16A/YFP HEK293, Fluo4 calcium mobilization; calcium response (% of ionomycin), % at 10 µM; 2,300 tested, 2% active;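 active = duplicate-averaged calcium signal over 20% of the ionomycin maximum, relative to buffer baseline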;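 also: each well's signal is peak minus trough fluorescence divided by its pre-addition baseline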
YFP-HEK293 quench: acts in parental YFP-HEK293 cells lacking TMEM16A, counter-screen; shares compounds with TMEM16A inh; iodide YFP quench, ionomycin; YFP ratio F(max-min)/F0 at 10 µM; 2,300 tested, under 10 active;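 active = yellow fluorescent protein signal ratio exceeding the buffer control mean by over 5 SD of those controls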;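 also: ratio is mean of duplicate wells from kinetic YFP trace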
ClC-1 inh: blocks the rat ClC-1 voltage-dependent chloride channel. shares compounds with TMEM16A inh. CHO ClC-1-YFP, iodide influx fluorescence quench; iodide control reads 0, buffer control 100. ratio percent, % at 10 µM. 2,300 tested, under 10 active. AID 652236;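 active = duplicate-mean ratio percent above the mean of iodide-only control wells, which defines zero, plus 5 of their SD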;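 also: higher percent means stronger block of ClC-1 iodide influx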
Of the large screens only hits and unclear results are named; the others gave an inactive call (follow-up assays come after a bar, where shown). Sampled rows, rich in hits. Any-hit rate of the full collection: about 2.5%.

COc1cc(/C=C2\C(=N)N3N=C(S(C)(=O)=O)SC3=NC2=O)ccc1OCCOc1ccc(C)cc1	TMEM16A inh 25 | TMEM16A reconf inactive | TMEM16A Ca cntr inactive | YFP-HEK293 quench inactive | ClC-1 inh inactive
COc1ccc(N2CCN(S(=O)(=O)c3c(C)[nH]c(C)c3C(=O)N3CCCC3)CC2)cc1	none
O=C(NNC1=C(C(=O)C(F)(F)F)CCC1)c1ccc(Br)cc1	TMEM16A inh 100 | TMEM16A reconf 16% | TMEM16A Ca cntr inactive | YFP-HEK293 quench inactive | ClC-1 inh inactive
Cc1ccc(Cn2nnc3c(=O)n(CC(=O)NCc4ccccc4)cnc32)cc1	none
CCNC(=S)NNC(=O)c1cc(-c2cccc(OCC)c2)nc2ccccc12	TMEM16A inh 25 | TMEM16A reconf inactive | TMEM16A Ca cntr inactive | YFP-HEK293 quench inactive | ClC-1 inh inactive
NC(=S)N=Nc1c(O)n(CCCl)c2ccccc12	none
Nc1[nH]c2cc([N+](=O)[O-])ccc2c1-c1ccccn1	none | TMEM16A reconf 21% | TMEM16A Ca cntr inactive | YFP-HEK293 quench inactive | ClC-1 inh inactive
O=C(COC(=O)c1ccccn1)NCc1cccs1	none (no result: KLF5 inhibitor)
Cc1ccc(NS(=O)(=O)c2ccc(C(=O)NCCCN3CCCC3=O)cc2)cc1	none (no result: KLF5 inhibitor)
CN(CC(=O)Nc1ccc(Cl)c(C(F)(F)F)c1)C(=O)/C=C/c1cccs1	none (no result: KLF5 inhibitor, TMEM16A inh, aSyn UTR inh)
CNc1ccc(N=Nc2cccc3ncccc23)cc1	none (no result: 697 NFkB inh, KLF5 inhibitor, TMEM16A inh, Jurkat NFkB inh, aSyn UTR inh)
C=CCOC(=O)C1=C(C)NC(SCC)=C(C#N)C1c1ccc(Cl)cc1 (configuration not stated)	TMEM16A inh 100, aSyn UTR inh 67 | TMEM16A reconf 22% | TMEM16A Ca cntr inactive | YFP-HEK293 quench inactive | ClC-1 inh inactive
Cc1oc2ccc(OS(C)(=O)=O)cc2c1C(=O)OC(C)C	none
COc1ccc(OC)c(C2=Nn3c(nnc3-c3cc(OC)c(OC)c(OC)c3)SC2)c1	none
CCn1nc(C)c(CNC(=O)c2cc(COc3ccc(F)cc3Cl)on2)c1C	TMEM16A inh 25 | TMEM16A reconf 24% | TMEM16A Ca cntr inactive | YFP-HEK293 quench inactive | ClC-1 inh inactive
CC1C(=O)Nc2ccccc2N1C(=O)C1CC1 (configuration not stated)	TMEM16A inh 25 | TMEM16A reconf inactive | TMEM16A Ca cntr inactive | YFP-HEK293 quench inactive | ClC-1 inh inactive
O=C(Nc1ccccc1)Nc1ccc(Cl)c(S(=O)(=O)N2CCOCC2)c1	TMEM16A inh 100 | TMEM16A reconf 28% | TMEM16A Ca cntr inactive | YFP-HEK293 quench inactive | ClC-1 inh inactive
COC(=O)C1CCN(S(=O)(=O)c2ccc(OC)cc2)CC1	TMEM16A inh 100 | TMEM16A reconf inactive | TMEM16A Ca cntr inactive | YFP-HEK293 quench inactive | ClC-1 inh inactive
CCCSc1nc(C)cc(C)c1S(C)(=O)=O	none
CCCCN(C)CCn1c(=S)[nH]c2ccc(N3CCOCC3)cc2c1=O	TMEM16A inh 25 | TMEM16A reconf inactive | TMEM16A Ca cntr inactive | YFP-HEK293 quench inactive | ClC-1 inh inactive
N#Cc1c(NC(=O)COC(=O)c2ccc(O)cc2O)sc2c1CCC2	none (no result: KLF5 inhibitor, TMEM16A inh, aSyn UTR inh)
N#Cc1c(C(F)(F)F)cc(=O)n2c1[nH]c1ccccc12	TMEM16A inh 100 | TMEM16A reconf 35.0% | TMEM16A Ca cntr 21.5% | YFP-HEK293 quench inactive | ClC-1 inh inactive
Cc1ccc(S(=O)(=O)NCC(=O)OCC(=O)Nc2ccc3c(c2)OCCO3)cc1	none (no result: KLF5 inhibitor, TMEM16A inh, aSyn UTR inh)
COc1ccc(CN2CC(C(=O)NCCN3CCOCC3)CC2=O)cc1 (configuration not stated)	TMEM16A inh 100 | TMEM16A reconf inactive | TMEM16A Ca cntr inactive | YFP-HEK293 quench inactive | ClC-1 inh inactive
Cc1cccc(NC(=O)C2CCN(S(=O)(=O)c3c(C)nn(C)c3C)CC2)n1	none
CCOC(=O)c1cc2c(nc1N)CC(C)(CC)OC2 (configuration not stated)	none | TMEM16A reconf inactive | TMEM16A Ca cntr inactive | YFP-HEK293 quench inactive | ClC-1 inh inactive
O=C(OCc1csc(-c2ccccc2)n1)c1ccc(O)cc1	TMEM16A inh 100 | TMEM16A reconf inactive | TMEM16A Ca cntr inactive | YFP-HEK293 quench inactive | ClC-1 inh inactive
c1ccc2c(c1)OCC(CNc1ncnc3sccc13)O2 (configuration not stated)	TMEM16A inh 25 (no result: 697 NFkB inh, Jurkat NFkB inh) | TMEM16A reconf inactive | TMEM16A Ca cntr inactive | YFP-HEK293 quench inactive | ClC-1 inh inactive
CC(C)Oc1ccc(S(=O)(=O)N2CCOCC2)cc1NC(=O)C1COc2ccccc2O1 (configuration not stated)	none (no result: KLF5 inhibitor, TMEM16A inh, aSyn UTR inh)
Fc1ccccc1CNc1ncnc2sccc12	none
COc1ccc(CN(C)Cc2nc(Cc3cccc(F)c3)no2)c2cccnc12	TMEM16A inh 25 | TMEM16A reconf inactive | TMEM16A Ca cntr inactive | YFP-HEK293 quench inactive | ClC-1 inh inactive
O=S(=O)(c1ccccc1)N1CCN(c2ccnc3cc(Cl)ccc23)CC1	TMEM16A inh 100 | TMEM16A reconf inactive | TMEM16A Ca cntr inactive | YFP-HEK293 quench inactive | ClC-1 inh inactive
CC(=O)Nc1nc(=S)ss1	none
Oc1ccc(-c2cnc3ccccc3n2)cc1	none (no result: KLF5 inhibitor)
O=C(Nc1ccc(Cl)c(S(=O)(=O)N2CCOCC2)c1)c1cn2ccccc2n1	none
CC(C)c1nc(SCC(=O)Nc2nc3c(s2)CCCC3)c2ccccc2n1	TMEM16A inh 25 | TMEM16A reconf inactive | TMEM16A Ca cntr inactive | YFP-HEK293 quench inactive | ClC-1 inh inactive
O=C(Nc1ccn(-c2ccccc2)n1)c1ccc(S(=O)(=O)N2CCCCCC2)cc1	TMEM16A inh 25 | TMEM16A reconf inactive | TMEM16A Ca cntr inactive | YFP-HEK293 quench inactive | ClC-1 inh inactive
